Assay outcomes deposited in PubChem BioAssay by National Center for Advancing Translational Sciences (NCATS).
D1 ag – human D1 receptor agonism | HEK293 T-REx D1 cells, calcium flux, agonist mode | AID 504660 | 1% of 360,000 active | activation, % at 2 µM | P21728; in the data active = activation above about 30%; also: 0% is about no effect
Target sequence (P21728 whole entry, looked up): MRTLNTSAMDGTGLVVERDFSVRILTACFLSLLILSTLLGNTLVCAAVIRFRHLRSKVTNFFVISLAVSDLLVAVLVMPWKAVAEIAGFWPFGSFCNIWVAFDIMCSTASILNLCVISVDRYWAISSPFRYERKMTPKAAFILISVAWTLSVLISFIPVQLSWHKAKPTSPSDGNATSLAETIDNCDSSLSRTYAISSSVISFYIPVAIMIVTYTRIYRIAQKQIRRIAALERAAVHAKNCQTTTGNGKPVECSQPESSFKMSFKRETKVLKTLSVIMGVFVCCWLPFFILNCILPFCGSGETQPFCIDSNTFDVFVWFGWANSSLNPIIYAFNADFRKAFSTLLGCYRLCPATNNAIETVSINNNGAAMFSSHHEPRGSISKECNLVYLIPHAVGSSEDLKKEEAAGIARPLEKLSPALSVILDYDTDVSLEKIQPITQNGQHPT
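Agonism was scored from calcium flux recorded over 180 s (1 read/s) after pintool compound addition, following a 10-cycle baseline. Cells were inducible force-coupled HEK293 TREx D1, plated overnight at 30 C and loaded with no-wash calcium dye.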
DRD3 antagonist – blocks the human D3 dopamine receptor; P35462; 2.5% of 360,000 active; D3R cells, DiscoveRx beta-arrestin luminescence, antagonist mode; hits give low values; max response, negative = inhibition, %; in the data active = max response below about -50%; inconclusive = no clear call, values can overlap the other calls; also: % is scaled to controls: 0 for no effect and ±100 for the full control effect
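Cells expressing the human receptor were seeded at 1500 cells/well, incubated overnight at 37 degrees C in 5% CO2, then exposed to library compounds with dopamine controls for 90 minutes at 37 degrees C before luminescent detection.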
D1 potentiator – human D1 dopamine receptor positive modulation | P21728 | HEK293 TREx D1 cells, calcium flux, dopamine EC20 potentiation | potentiation, % at 10 µM | 0.036% of 360,000 active; in the data active = potentiation above about 30%; also: 0% is about no effect
D3 ag – D3 dopamine receptor (human) agonism; P35462; D3R DiscoveRx beta-arrestin cells, luminescence, 90 min; max activation, %; 0.58% of 410,000 active; in the data active = max activation above about 30%; also: 0% is about no effect
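Agonist-mode cell screen: cells plated at 1500/well and incubated overnight at 37 °C, then exposed to library compounds for 90 min at 37 °C. Detection reagent was added for 30–60 min at room temperature, and luminescence was read.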
D1 antagonist – blocks dopamine activation of the human D1 receptor | 3.2% of 360,000 active | activity change, negative = inhibition, % at 10 µM | HEK293 TREx D1 cells, calcium flux, dopamine EC80; hits give low values; in the data active = activity change below about -30%; also: % is scaled to controls: 0 for no effect and ±100 for the full control effect
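Cells carrying a force-coupled, tetracycline-inducible human D1 receptor report calcium flux. Each well gets a 10 s baseline, compound with 180 s monitoring, then an EC80 dopamine stimulus with a second 180 s kinetic read.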
Starred values were filed as active, the others as inactive; ? = inconclusive; / = not tested or not shown; ! = not active in a repeat. Shown are actives, neighbours in structure and some others; about 6% of the full set was active somewhere.

SMILES	D1 ag	DRD3 antagonist	D1 potentiator	D3 ag	D1 antagonist
CCC1(CC)NC(=O)N(CC(=O)OCC(=O)Nc2ncc(Cl)cc2Cl)C1=O	0.6	9.3	-15.7	3.1	-64.3*
CCOC(=O)C1CCCN(C(=O)c2cc(C)n(C(C)(C)C)n2)CC1 (stereo unspecified)	/	5.5	/	10.2	/
CS(=O)(=O)c1sc(C#N)c2c1C(=O)CC(c1ccccc1)C2 (stereo unspecified)	2.1	-132.3*	-12.3	-18.6	-71.7*
CCn1c(N2CCN(CC(=O)c3ccc(OC)cc3)CC2)nc2ccccc21	-0.8	-10.4	-3.4	-1.2	-50.1*
O=C(Cn1ncc2c([nH]c3ccccc32)c1=O)NCCCN1CCN(c2ccccc2)CC1	2.5	-62.9*	-1.3	6.1	3.3
CSCCC(c1nc2ccccc2[nH]1)n1c(-c2ccc3ncccc3c2)nc2ccccc21 (stereo unspecified)	/	-0.5	/	-13.8	/
O=c1oc2cc(Oc3ccc(C(F)(F)F)cc3[N+](=O)[O-])ccc2c2c1CCC2	2.1	-2.5	-5.5	-6.9	6.4
CCCCOC(=O)c1ccccc1N1C(=O)C2C3CCC(C3)C2C1=O (stereo unspecified)	4.9	-6.4	-12.4	3.9	-32.3*
CCCCNC(=S)Nc1ccc(Oc2ccccc2)cc1	22.5	0.1	-7.0	4.8	-10.7
CCCN(CCC)CCNC(=O)c1cc2c(=O)oc3ccc(C)cc3c2s1	2.5	/	-1.2	-1.5	2.6
O=C(Nc1ccccc1)Nc1nnc([C@@H]2C[C@H](O)[C@@H](CO)O2)s1	/	-67.8*	/	-11.8	/
COc1ccccc1-c1cc(C(F)(F)F)nc(S(=O)(=O)CCCC(=O)N2CCCCC2C)n1 (stereo unspecified)	1.0	-88.0*	-8.6	-6.5	5.4
O=C(Nc1ccc(F)c(Cl)c1)c1cc(C2CCCN(C(=O)c3cccs3)C2)on1 (stereo unspecified)	/	2.1	/	5.5	/
S=c1[nH]nc(-c2ccncc2)n1/N=C/C=C/c1ccco1	0.0	-19.1	-4.5	7.6	-1.7
CC(C)NCC(O)(c1ccc(Cl)cc1)c1ccc(Cl)cc1	14.1	1.9	-2.5	-3.3	9.9
CC(=O)Oc1ccc(Cn2cnc3cc4ccccc4cc32)cc1	11.3	1.7	-10.2	-2.3	-42.0*
Cc1ccc(NC(=O)C2CCN(S(=O)(=O)c3ccc4c(c3)CCCN4C(=O)C3CCC3)CC2)cc1	0.7	/	-7.0	-0.1	-48.4*
Cc1ccc(S(=O)(=O)N2CCN(C(=O)COC(=O)/C=C/c3ccccc3)CC2)c(C)c1	8.2	9.9	-1.4	7.9	-6.1
O=C(CS(=O)(=O)c1ccccc1)Nc1ccccc1Br	/	19.1	/	5.3	/
CNC(=O)C1CC(=O)N(CCc2ccc(OC)cc2)C(=Nc2ccc(OC)cc2)S1 (stereo unspecified)	-0.4	2.9	-12.8	2.6	-2.8
CC1CCN(c2nc(-c3cccnc3)nc3scc(-c4ccccc4)c23)CC1	1.4	49.7	-4.2	1.2	0.5
CCCCNC(=O)NC(C(=O)OC)C12CC3CC(CC(C3)C1)C2 (stereo unspecified)	1.0	-57.2*	-0.1	-5.6	-6.3
CN(Cc1ccccc1)S(=O)(=O)c1ccc(C(=O)Nc2nnc(C3CC3)o2)cc1	0.5	-62.8*	-5.2	-6.7	-6.1
OC(c1ccc(F)c(F)c1)c1ncc(-c2ccc(F)cc2)[nH]1 (stereo unspecified)	/	2.9	/	7.7	/
CCC1=Nc2cc(C(=O)NCCN3CCOCC3)ccc2Sc2ccc(Br)cc21	10.6	-5.6	-13.8	1.5	-36.1*
SMILES	D1 ag	DRD3 antagonist	D1 potentiator	D3 ag	D1 antagonist
CCN1CCN(CC2CC3C=CC2C3)CC1 (stereo unspecified)	3.2	-11.0	-1.6	-8.7	14.1
Clc1ccc(OCCN2CCCCC2)c(Cl)c1	2.0	-176.0*	0.2	-31.6	5.2
CCOc1cc(/C=N/Nc2cc(C)nc(-n3nc(C)cc3C)n2)ccc1O	1.4	-174.9*	-1.6	-41.3	12.1
O=[N+]([O-])c1ccc2c(c1)C(N1CCOCC1)/C(=C/COc1ccc(Cl)cc1Cl)O2 (stereo unspecified)	1.6	-19.4	1.6	-5.0	-22.1
CN(Cc1ccon1)C(=O)CC1C(=O)NCCN1Cc1ccccc1C(F)(F)F (stereo unspecified)	0.2	3.4	1.1	4.0	-12.5
CCCNc1nc(Nc2ccc(C)cc2)nc(N2CCCC2)n1	4.6	?	-23.1	-5.4	-35.5*
Brc1ccccc1OCCN1CCOCC1	2.1	?	-2.8	2.4	-10.9
CN(C)CCOCCOc1ccccc1-c1ccccc1	7.9	-68.6*	-9.2	-24.9	-26.1
O=C1/C(=C\c2cccc(O)c2)SC(=S)N1Cc1ccccc1	1.7	5.1	-11.7	3.4	4.4
Cc1ccccc1OCC(=O)Nc1ccc(C(=O)OCc2cc(=O)n3c(C)csc3n2)cc1	8.3	/	-0.5	-15.2	-1.1
CC(COc1ccc(/C=C/c2ccccc2)cc1)[N+](C)(C)C (stereo unspecified)	28.9	-15.5	3.4	0.0	12.3
O=S1(=O)C=C[C@@H](COCc2ccccc2)N1Cc1ccc(Br)cc1	/	-50.8*	/	-10.4	/
O=C(Nc1ccc2nc(SCC(=O)N3CCOCC3)sc2c1)c1ccc(Cl)cc1	4.1	/	-1.5	4.1	-37.6*
COc1ccc(NC(=S)N(CCC(C)C)C2CCN(C(C)C)CC2)cc1	2.8	-53.9*	7.5	-16.4	-9.0
CCOc1ccc(OCC)c(NS(=O)(=O)c2cc(-c3cc(C)no3)ccc2C)c1	2.4	/	-2.2	-6.8	-4.5
Cc1cc(/C=C(/C#N)C(=O)O)c(C)n1-c1cccc2ccccc12	1.7	14.4	-5.0	-0.9	-7.3
CC(C)(C)NC(=O)C(c1ccccn1)N(C(=O)c1csnn1)C1CCCCC1 (stereo unspecified)	3.8	2.4	0.8	8.0	-7.7
COc1ccc(NC(=O)CCN2CCN(C/C=C/c3ccccc3)CC2)cc1	5.7	-11.7	-0.8	-9.0	3.6
CCNC(=O)C(=O)NCCC1CCCCN1S(=O)(=O)c1cccs1 (stereo unspecified)	0.6	-53.9*	-2.2	-9.8	5.0
NS(=O)(=O)c1cccc(NC(=O)c2cc(=O)c3ccccc3o2)c1	1.9	13.6	-2.9	6.4	-3.7
C[C@@H]1CN(C(=O)c2ccc(OC3CCN(S(=O)(=O)N(C)C)CC3)cc2)C[C@H](C)O1	3.0	-2.5	2.0	-11.3	-30.3*
COc1ccc(CC(CC(=O)O)C(=O)Nc2ccc(Cl)c(Cl)c2)cc1 (stereo unspecified)	-1.5	-19.4	14.0	-10.9	-30.6*
CNc1cc(-c2ccc(CC#N)cc2)ncn1	/	0.0	/	-8.2	/
Cc1cccc(OCC(=O)Nc2ccc3c(c2)nc(CN2CCCCC2)n3C)c1	5.7	-92.5*	-2.1	-14.5	-17.8
Fc1ccc(Nc2c3c(nc4ccccc24)CCC3)cc1	13.7	1.1	-13.0	-2.0	-40.9*
O=C(NC1CCCCCCC1)c1ccc(S(=O)(=O)N2CCCC2)cc1	0.7	-52.8*	-3.5	3.4	-5.7
CN1C(=O)C(N=Nc2ccc([N+](=O)[O-])cc2)SC1=S (stereo unspecified)	/	-21.8	/	8.5	/
CCOc1ccccc1NC(=O)Nc1cc2c(cc1N1CCCCC1)n(CC)c(=O)n2CC	2.3	/	2.1	15.6	4.2
